Laboratory results as given in publication PMC4336329 (PLoS ONE, 2015).
The whole screen tested about 310,000 compounds, of which about 14,000 (4.5%) showed an effect of 50% or more. Effects have a minus sign here. What follows is part of a selection rich in strong results, with near analogues and random picks from the rest.

molecular target: human ether-à-go-go-related gene (hERG) potassium channel (human, UniProt Q12809); test: primary screen, population patch clamp on CHO cells stably expressing hERG; higher = less effect of the substance
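Further: peak tail current of the secondary pulse compared with the same well before compound.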

Sequence of human ether-à-go-go-related gene (hERG) potassium channel (Q12809 whole entry, looked up): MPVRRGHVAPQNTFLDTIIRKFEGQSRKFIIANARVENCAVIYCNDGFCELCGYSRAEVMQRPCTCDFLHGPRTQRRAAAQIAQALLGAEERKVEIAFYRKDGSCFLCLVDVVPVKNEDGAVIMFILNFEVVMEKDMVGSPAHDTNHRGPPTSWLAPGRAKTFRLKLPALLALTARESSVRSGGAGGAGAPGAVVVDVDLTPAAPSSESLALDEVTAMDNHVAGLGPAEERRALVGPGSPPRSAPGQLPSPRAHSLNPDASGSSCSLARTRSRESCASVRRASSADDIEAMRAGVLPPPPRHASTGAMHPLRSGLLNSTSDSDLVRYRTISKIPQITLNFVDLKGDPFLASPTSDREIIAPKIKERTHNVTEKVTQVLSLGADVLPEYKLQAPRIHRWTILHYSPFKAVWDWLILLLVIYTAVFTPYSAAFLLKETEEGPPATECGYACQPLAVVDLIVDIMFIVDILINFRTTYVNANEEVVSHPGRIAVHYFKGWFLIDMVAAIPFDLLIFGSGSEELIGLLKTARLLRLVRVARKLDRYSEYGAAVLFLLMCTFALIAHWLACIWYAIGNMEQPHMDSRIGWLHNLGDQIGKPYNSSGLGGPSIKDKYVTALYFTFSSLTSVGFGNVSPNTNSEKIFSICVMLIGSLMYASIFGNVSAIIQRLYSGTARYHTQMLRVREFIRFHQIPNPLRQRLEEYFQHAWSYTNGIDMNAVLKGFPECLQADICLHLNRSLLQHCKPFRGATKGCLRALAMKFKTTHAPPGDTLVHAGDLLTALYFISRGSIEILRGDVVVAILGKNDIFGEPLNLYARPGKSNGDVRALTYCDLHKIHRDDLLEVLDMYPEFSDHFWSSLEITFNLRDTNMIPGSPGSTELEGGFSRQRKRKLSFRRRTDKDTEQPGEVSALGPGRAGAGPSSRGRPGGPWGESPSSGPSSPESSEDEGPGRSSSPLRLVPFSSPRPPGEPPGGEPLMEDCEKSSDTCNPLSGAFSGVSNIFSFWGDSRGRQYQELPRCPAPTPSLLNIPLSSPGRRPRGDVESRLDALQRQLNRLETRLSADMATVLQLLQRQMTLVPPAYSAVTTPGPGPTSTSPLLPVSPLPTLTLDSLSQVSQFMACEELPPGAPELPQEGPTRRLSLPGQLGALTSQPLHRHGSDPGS

Structure (SMILES) | hERG current change (%, negative = inhibition) at 10uM [%]
O=S(=O)(Cc1ccccc1)N1CCCC(c2nc(-c3ccc(F)cc3)no2)C1 (centres unmarked) | -3.59
CN(C)C(=O)c1ccc2c3c(cccc13)CC2 | 24.6
C/C(=N\NC(N)=O)c1ccc(Cl)cc1 | 6.12
CS(=O)(=O)O.O.Oc1ccc2c3c1O[C@H]1c4oc5ccccc5c4C[C@@]4(O)[C@@H](C2)N(CC2CC2)CC[C@]314 | -76.9
Cn1cc(P(=O)(N2CCOCC2)N2CCOCC2)cc1P(=S)(N1CCOCC1)N1CCOCC1 | 16.6
COC(=O)C1CN(C(=O)C(C)Oc2ccccc2F)c2ccccc2O1 (centres unmarked) | 15.6
O=C1C2CCCN2C(c2ccc(Cl)cc2)N1c1ccccn1 (centres unmarked) | -3.03
CCNCCOC(c1ccccc1)c1ccccc1.Cl | -31.8
COc1ccc(NC(=O)Cn2nnc3ccccc32)c([N+](=O)[O-])c1 | 9.14
CCCCN(CC(O)COc1cccc(C)c1)CC(O)COc1cccc(C)c1 (centres unmarked) | -81.7
Cc1c(Cl)c([N+](=O)[O-])nn1CC(=O)N1CCN(Cc2ccccc2)CC1 | -71
CCC(=O)N1CCN(c2ccc(Cl)cc2NC(=O)Cc2ccccc2)CC1 | -46.3
OCCC1CN(Cc2ccsc2)CCN1C1CCCC1 (centres unmarked) | -9.06
Cc1ccc(N(C)S(=O)(=O)c2ccc(-c3cnc(C4CC4)o3)cc2)cc1 | 8.38
CN(C)CCN(Cc1ccco1)S(=O)(=O)c1ccc(-c2ccc(=O)[nH]n2)s1 | -64.4
Nc1ccc2oc3ccc(N)cc3c(=O)c2c1 | 13.8
O=C(c1ccco1)N1CCN(c2ncnc3c(-c4ccc(Cl)cc4)nsc23)CC1 | 4.82
COc1ccc(Cl)cc1NC(=O)CCS(=O)(=O)c1ccc(Br)cc1 | 3.8
Cc1cc(N2CCN(C)CC2)nc2ccc(NC(=S)NC3CC3)cc12 | 3.2
CC(=O)N/C(=C\c1ccccc1)C(=O)OCC(=O)N(CC(C)C)c1c(N)n(Cc2ccccc2)c(=O)[nH]c1=O | 6.75
Cc1cc(C(=O)N/N=C/c2ccc(OC(=O)c3ccccc3Br)cc2)n[nH]1 | 3.23
Cl.c1ccc(OCCOCCN2CCc3ccccc3C2)cc1 | -42.8
CC1(C)CC(=O)C2=C(C1)NC(=O)NC2c1ccccc1 (centres unmarked) | 21.7

Structure (SMILES) | hERG current change (%, negative = inhibition) at 10uM [%]
COc1cc(NS(=O)(=O)c2ccc(NC(=O)c3ccc(C)o3)cc2)nc(OC)n1 | -9.23
CCOc1ccccc1NC(=O)CSc1ccc(-c2ccco2)nn1 | -16.6
O=S(=O)(c1cccs1)N1CCN(Cc2ccccc2)CC1 | -14
CCCC1(CCC)NC(=O)N(CC(=O)c2cc(C)n(-c3ccc4c(c3)OCO4)c2C)C1=O | 5.65
CN1CCN(S(=O)(=O)c2cccc(C(=O)N(Cc3ccccc3)c3ccccc3)c2)CC1 | -19.9
CCN1C(=NCCc2cccnc2)N[C@@H](c2ccccc2)C(C(=O)OC)=C1C | -51.2
CCCCn1c2ccc(F)cc2c2nnc(NN)nc21 | -44.9
O=C(Cc1ccccc1)N/N=C/C=C/c1ccccc1[N+](=O)[O-] | 1.71
Brc1ccc(C=Nc2ccc3c(c2)OCCOCCOCCO3)s1 | -66.2
O=C(NCc1cccs1)C1CCN(S(=O)(=O)c2ccc(Cl)cc2)CC1 | 4.41
O=C(OC(c1ccccc1)c1nccc2ccccc12)c1cccc([N+](=O)[O-])c1 (centres unmarked) | 8.01
COc1cc2c(cc1OC)CN(Cc1cc(=O)oc3cc(C)c(C)cc13)CC2 | -37.6
Cc1ccc2sc(N(CCN(C)C)C(=O)c3ccc(S(=O)(=O)N4CC(C)OC(C)C4)cc3)nc2c1C.Cl (centres unmarked) | 1.87
COCCNC(=O)/C(C#N)=C/c1ccc(N2CCOCC2)o1 | 9.87
C#CC1(NC(=O)NC(C)(C)C)CCCCC1 | 15.7
Cc1sc2nc(CN3CCOCC3)nc(N3CCN(S(=O)(=O)c4ccccc4)CC3)c2c1C | -41.6
Cc1ccc(C(=O)NCc2ccccn2)cc1S(=O)(=O)N1CCOCC1 | 8.99
Cc1cc(C)n2cc(CSc3ccc(Cl)cc3)nc2n1 | -64.9
O=C(NCc1ccccc1)C1=C[C@H](c2coc3ccccc3c2=O)C[C@H](OCCCCO)O1 | -55.4
Cc1noc(C)c1COc1ccc(C(=O)N2CCN(c3ccccc3F)CC2)cc1 | -55
COC(=O)c1ccc(CN2CCCCC2)cc1 | 1.45
O=C(CCCOc1ccccc1)Nc1ccc(Cl)cn1 | -3.18
COc1cccc(C(=O)C2CCCN(Cc3cn(C)nc3-c3ccccc3)C2)c1 (centres unmarked) | -68.8

Structure (SMILES) | hERG current change (%, negative = inhibition) at 10uM [%]
O=C(CSc1nc2c(c(=O)n1-c1ccccc1)SCC2)N1CCOCC1 | 5.25
CCCCCNc1nc(N2CCCC2)c2c(c1C#N)CCN(C)C2 | -72.8
O=C(O)c1cc(=O)c2cc(Cl)ccc2o1 | 17.3
Cc1ccc(Nc2nc(N)nc(CN3CCN(Cc4ccc5c(c4)OCO5)CC3)n2)c(C)c1 | -76.9
CC(C)(C)c1nnc(NS(C)(=O)=O)s1 | 8.21
C=CCNC(=O)C1CC(=O)N(c2ccc(Br)cc2)C1 (centres unmarked) | -7.08
O=C(Nc1ccc(C(=O)N2CCCC2)cc1)c1ccc2c(c1)OCO2 | -0.403
O=[N+]([O-])c1ccc2c(c1)nc1n2CCN(c2ccccc2)C1 | -26.1
Cc1ccccc1NC(=O)NC1CCS(=O)(=O)C1 (centres unmarked) | 16.6
CCc1ccc2oc(=O)cc(CN3CCN(CCO)CC3)c2c1 | -14.9
O=C(NC(=S)N1CCN(c2nc(-c3ccccc3)cs2)CC1)c1cncc(Br)c1 | 17
Cc1ccc2c(CC(=O)Nc3ccc(N4CCN(C)CC4)cc3C)coc2c1 | -72.8
COc1ccc(/C=N\NC(=O)c2ccccc2)cc1COc1ccc(F)cc1 | -0.876
CN1C2CCC1CC(NC(=O)CSc1ccc(Cl)cc1)C2 (centres unmarked) | -8.94
O=c1nc(N2CCOCC2)ccn1-c1nc(-c2ccccc2)oc1-c1ccccc1 | -9.71
O=C(N/N=C\c1ccc[nH]1)c1cncc(Br)c1 | 3.82
CCCOC(=O)c1cccc(NC(=O)c2cccnc2)c1 | -39.7
CCOc1ccc(N(CC(=O)NCc2ccc(Cl)cc2)S(=O)(=O)c2ccccc2)cc1 | 20.4
CCC(OC(=O)c1ccco1)C(=O)NCc1ccc(OC)cc1 (centres unmarked) | -8.67
O=C(CCc1ccccc1)Nc1ccccc1C(=O)NCc1ccco1 | 0.64
COc1cc(OC)cc(C(=O)Nc2ccc3nc4n(c(=O)c3c2)CCCCC4)c1 | -48.7
CCOC(=O)C1CCN(Cc2cc(C(C)(C)C)c(O)c(C(C)(C)C)c2)CC1 | -63.1
CCC1CCCCN1CCCNC(=O)C(C)n1nc(C)c2sc3ccccc3c2c1=O (centres unmarked) | -69.8

Structure (SMILES) | hERG current change (%, negative = inhibition) at 10uM [%]
CCOC(=O)N1CCN(c2nc(-c3ccco3)cc(C(F)(F)F)n2)CC1 | -3.17
CCCCCn1nc(C(=O)N(CCOC)c2c(N)n(CCCC)c(=O)[nH]c2=O)c2ccccc2c1=O | -3.44
COc1ccc(CNC(=O)CCn2ccc3cc(S(=O)(=O)N4CCCC4)ccc32)cc1 | -12.4
COc1ccc(C(=O)NC2CCCCCC2)cc1OC1CCN(C(C)=O)CC1 | -4.48
Nc1nc(-c2ccc3c(c2)CCC(=O)N3)cs1 | 16.5
Cc1ccc(NC(=O)Cn2cnc3cc([N+](=O)[O-])ccc3c2=O)cc1 | 0.77
COc1ccc(S(=O)(=O)Nc2ccc3oc(C)c(C(C)=O)c3c2)cc1 | 12
CC(=O)Nc1ccc(Nc2cc(C)nc3ccccc23)cc1 | -7.21
CCOc1ccc(C(=O)c2cccs2)cc1 | -6.82
CCOC(=O)C1=C(COC(=O)CC(C)c2ccccc2)NC(=O)NC1C (centres unmarked) | -17.8
COC(=O)c1cccc(-c2ccc(/C=N/N3C(=O)C4C5C=CC(C6CC56)C4C3=O)o2)c1 (centres unmarked) | -8.32
O=C(NCCCN1CCOCC1)c1cc(-c2ccc(Br)cc2)on1 | -58.6
COc1ccc(CCN2C(=O)N[C@@H](CCC(=O)O)C2=O)cc1 | 19
c1ccc(C(c2ccccc2)N2CCN(c3ccc4ccccc4n3)CC2)cc1 | -3.18
Cc1cc(C)nc(-n2nc(C)cc2NC(=O)CN2CCc3ccccc3C2)n1 | -68.7
CCc1ccccc1S(=O)(=O)Cc1ccc(C(=O)NCc2cccs2)o1 | -22.5
COc1ccc(CN2CCCC(N3CCc4ccccc4C3)C2)c(O)c1 (centres unmarked) | -60.1
CCOC(=O)c1ccc(NC(=O)COc2cc3oc(=O)c(CC(C)O)c(C)c3cc2Cl)cc1 (centres unmarked) | 13.7
O=C(CSC(=S)N1CCOCC1)Nc1nccs1 | -1.54
COC(=O)Nc1ccc(S(=O)(=O)NNC(=O)c2c(O)c3ccccc3n(C)c2=O)cc1 | 25.9
